# Test results published in PubChem BioAssay AID1566 (Sanford-Burnham Center for Chemical Genomics, 2009).
# Several values for one entry are separate records, joined by “and”; a condition that tells them apart may be missing. Equal entries are not always repeated. Out of some 290,000 compounds screened, about 1,800 (0.62%) were called active. Cut-off read from the data, not from the text of the source: active = inhibition above about 50%; inactive = the rest. The full list was thinned out, with actives kept by preference.
# Test: NOD2 signaling inhibitors, cell-based, luminescence, uHTS, HEK293 (AID 1566)
# Conditions: HEK293 NOD2/NF-kB luciferase reporter, at 4 µM, stronger effect = higher value
row,Structure (SMILES),inhibition
1,O=C(N/N=C/c1ccco1)c1cccc(NC(=O)c2ccccc2Cl)c1,50.6% (active)
2,Cc1oc(-c2ccc(Cl)cc2)nc1CN1CCCC(C(=O)N2CCOCC2)C1 (stereo unspecified),10.7% (inactive)
3,COc1ccc(OCC(=O)N/N=C/c2ccc(N(C)C)cc2)cc1,-12.2% (inactive)
4,O=C(N/N=C/c1ccccc1O)C1CC(=O)N(c2ccc(Cl)cc2)C1 (stereo unspecified),47.3% (inactive)
5,Cc1c(NC(=O)NCc2ccccc2)c(=O)n(-c2ccccc2)n1C,-6.6% (inactive)
6,Cc1oc(-c2ccc(Cl)cc2)nc1CS(=O)CC(=O)NCCCN1CCN(Cc2ccccc2)CC1 (stereo unspecified),61.5% (active)
7,Cc1cc(=O)[nH]c(SCc2ccc(Cl)cc2Cl)n1,4.6% (inactive)
8,O=C(c1ccccc1)c1cc([N+](=O)[O-])ccc1N1CCOCC1,5.9% (inactive)
9,COc1sc(SC)cc1/C=N/NC(=O)c1ccncc1,12.3% (inactive)
10,COc1ccc(NS(=O)(=O)/C=C/c2ccccc2)cc1,17.1% (inactive)
11,Cc1cc(C)c2nc(Cl)c(CN(Cc3ccco3)C(=O)Nc3ccccc3C)cc2c1,-17.6% (inactive)
12,C#CC(=O)N(c1ccc(OC)cc1OC)C(C(=O)NC1CCCC1)c1cccs1 (stereo unspecified),62% (active)
13,O=C(O)CN1C(=O)C2C3CC(C2C1=O)C1C(c2ccc(Cl)cc2)c2sc(=O)[nH]c2SC31 (stereo unspecified),3.8% (inactive)
14,Cc1ccc(C)c(S(=O)(=O)NCc2ccncc2)c1,22.5% (inactive)
15,C=CCc1ccccc1OCC(=O)NNC(=S)NCc1ccccc1,64.8% (active)
16,O=C(CN1CCN(S(=O)(=O)c2ccc(Cl)cc2)CC1)NC1CCCC1,-2.2% (inactive)
17,Cc1ccc(NC(=O)c2cc3ccccc3oc2=O)cc1S(=O)(=O)N(C)C,85.6% (active)
18,O=C(Cc1ccc(Cl)cc1)Nc1ccccc1Sc1ccccc1,0.7% (inactive)
19,COc1cc(/C=N\n2cnnc2)ccc1OCC(=O)Nc1ccc(C)cc1,12.5% (inactive)
20,O=[N+]([O-])c1ccc(CSc2nnc(Cc3ccccc3)o2)cc1,1.1% (inactive)
21,O=C(Nc1ccc2c(c1)OCO2)C1CCN(Cc2cc3c(cc2O)OCO3)CC1,1.5% (inactive)

row,Structure (SMILES),inhibition
1,O=C(N/N=C/c1ccc([N+](=O)[O-])o1)c1cc2c(ccc3ccccc32)o1,12.1% (inactive)
2,COc1ccc(/C=N/NC(=O)c2ccoc2C)cc1COc1ccc(Cl)cc1,-42% (inactive)
3,O=C(Nc1ccc(N2CCCC2)cc1)c1cc(Br)ccc1Cl,-11.7% (inactive)
4,COc1ccccc1CNC(=O)N1CCN(c2ccccc2)CC1,8.6% (inactive)
5,COc1ccc(NC(=O)C(Cl)=C(Cl)Cl)cn1,-25.2% (inactive)
6,CN1C(=O)/C(=C\c2ccccc2F)Sc2ccc(C(=O)NC3CCN(Cc4ccccc4)CC3)cc21,58.2% (active)
7,O=C(CN(CC1CCCO1)C(=O)CCC(=O)Nc1ccccn1)NCC1CCCO1 (stereo unspecified),4.7% (inactive)
8,CCOC(=O)C1CCCN(S(=O)(=O)c2ccc(OC)c3ccccc23)C1 (stereo unspecified),8.9% (inactive)
9,Cc1cccc(SCC(=O)Nc2ccc3c(c2)OCCO3)c1,-70.2% (inactive)
10,O=C(Nc1c(F)cc(F)cc1Br)c1cccnc1,-9.2% (inactive)
11,CCN(CC)CCCNc1ncnc2ccccc12,9.5% (inactive)
12,Cc1cc(OCC(=O)Nc2ccncc2)ccc1Cl,39.6% (inactive)
13,NC(=O)c1cccnc1Nc1ccccc1F,-1.6% (inactive)
14,Cc1sc2ncnc(N[C@@H](CCC(=O)O)C(=O)O)c2c1C,2.8% (inactive)
15,CC[n+]1c(/C=C/c2ccc(N(C)C)cc2)ccc2ccccc21,17.2% (inactive)
16,Cn1c(C(=O)N2CCN(c3ccc(F)cc3)CC2)cc2ccccc21,1.5% (inactive)
17,O=C(O)/C=C/c1ccc(OCc2cccc(F)c2)cc1,-4.9% (inactive)
18,O=C(Nc1ccc(C(=O)N2CCOCC2)cc1)c1cccc(Br)c1,8% (inactive)
19,Cc1onc(-c2ccccc2)c1C(=O)N1CCOC12CCN(c1cccc(F)n1)CC2,14.4% (inactive)
20,O=C(CCC(=O)N1CCc2ccccc21)Nc1ccccc1,12.5% (inactive)
21,COC(=O)c1ccc(NC(=O)c2ccc3nsnc3c2)cc1,-7.1% (inactive)

row,Structure (SMILES),inhibition
1,CC(C)c1ccc(C(C)NCCS(=O)(=O)c2ccc(Br)cc2)cc1 (stereo unspecified),-12.3% (inactive)
2,O=C(NN/C(=N/S(=O)(=O)c1ccc(Cl)cc1)c1ccccc1)c1cccc(Cl)c1,-51.7% (inactive)
3,CCOC(=O)CSc1nc2sc3c(c2c(=O)[nH]1)CCCC3,8.9% (inactive)
4,COc1ccccc1N/N=C/c1c(CO)cnc(C)c1O,-3.8% (inactive)
5,O=c1c2ccccc2cnn1CCOc1cccc(Br)c1,-63.9% (inactive)
6,CCc1ccc(N(C(=O)Cn2nnc(-c3ccccc3)n2)C(C(=O)NC2CCCCC2)c2ccccn2)cc1 (stereo unspecified),5.5% (inactive)
7,Cc1ccc(S(=O)(=O)NCC(=O)OCC(=O)c2ccc(Br)s2)cc1,-2.2% (inactive)
8,Cc1ccc(SCCN2CCN(CC(C)C)CCC2=O)cc1,-18.4% (inactive)
9,CNc1nnc(-c2cc3cc(Cl)ccc3oc2=O)s1,94.4% (active)
10,O=C(Nc1cccc(-n2cccn2)c1)C1CCCN(Cc2ccc(C#CCCO)cc2)C1 (stereo unspecified),-17.7% (inactive)
11,CC(=O)c1sc(-c2ccc(F)cc2F)nc1C,-0.7% (inactive)
12,O=C(c1ccc(Cl)c([N+](=O)[O-])c1)N1CCN(c2ccccn2)CC1,6.3% (inactive)
13,COc1ccc(C)cc1S(=O)(=O)N(CC(N)=O)Cc1ccccc1,-4.4% (inactive)
14,COC(=O)Cc1ccc(NC(=O)c2ccc(NC(=O)c3ccco3)cc2)cc1,0.9% (inactive)
15,O=c1cc(O)nc(SCc2ccccc2)n1-c1ccccc1,13.3% (inactive) and 9.4% (inactive)
16,COC(=O)C(CO)NC(=O)C(C)NC(=O)CNC(=O)OCc1ccccc1 (stereo unspecified),9% (inactive)
17,CCN(CC(=O)Nc1c(F)cccc1F)C(=O)CCc1c[nH]c2ccccc12,-24.9% (inactive)
18,S=c1[nH]nc(-c2ccc(Cl)cc2)n1/N=C/c1cccs1,-8.1% (inactive)
19,Cc1nn(-c2ccccc2)c(Cl)c1/C=N/NC(=O)OC(C)(C)C,-73.9% (inactive)
